Source: PubChem BioAssay
Most compounds without a hit are left out; they make up all but 13% or so of the library.
HCMV antiviral: inhibitors of human cytomegalovirus; 4.5% of 410,000 active; HFF cells, HCMV-luciferase reporter, 72 h; active compounds read low; activity change, negative = inhibition, % at 57.5 µM; in the data active means activity change below about -60%; inconclusive means no clear call, values can overlap the other calls; inactive means above about -39%
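Screen run at 2 compound doses on HFFs infected with reporter HCMV, MOI 1 PFU/cell. Luciferase activity from cell lysates at 72 h post infection gave inhibition relative to buffer-only and Salinomycin wells.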
Pf growth 48h: inhibits P. falciparum growth in the first generation, 48 h | P. falciparum luciferase growth in erythrocytes, 48 h | Potency, µM (titrated, usually from 28.7 µM), without a hit: top-dose activity change, negative = inhibition, usual class: inhibitors | 5.9% of 310,000 active | AID 504832; further: potency means the concentration at half of the fitted maximal effect
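Here the parasites carry a stable luciferase gene and grow inside erythrocytes in Albumax-based RPMI medium with compound for one erythrocytic cycle. Activity is scored as loss of luminescent signal.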
Pf growth 96h: inhibits malaria parasite growth, 96 h; P. falciparum luciferase reporter growth, 96 h; Potency, µM (series often up to 28.7 µM), for the others: at the top dose activity change, negative = inhibition, usual class: inhibitors; 6.9% of 320,000 active; AID 504834; further: potency means the concentration at half of the fitted maximal effect
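Compounds incubated with erythrocytes infected by luciferase-expressing P. falciparum (2% hematocrit, 0.05% parasitemia final) for 96 hours, 37 C in 5% CO2. Growth inhibition scored as decreased luciferase luminescence.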
HCV inh: blocks hepatitis C virus. Huh7.5.1 HCVcc-Cre infection, luciferase reporter, 44 h. Potency, µM (top dose mostly 41.8 µM), inactives show top-dose activity change, negative = inhibition, usual class: inhibitors. 3.4% of 340,000 active. AID 651820; further: potency means the concentration at half of the fitted maximal effect
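Seed cells (1,000/well) for 4 h; treat with compound and infect with HCVcc-Cre, moi about 0.5. Incubate 44 h, then detect luciferase activity.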
An asterisk follows results filed as active; ? = inconclusive; / = no result given; + = active, no number; [ ] = remark or other dose. Unless noted, the call rests on the fitted dose curve; in most records, active means well fitted inhibition curve with a large enough effect; inconclusive means small, poorly fitted or top-dose-only effect, or another doubt; inactive means no such curve, though single readings can be large or run the other way. On the % scale 0 is the no-effect control and ±100 the full control effect.

SMILES | HCMV antiviral | Pf growth 48h | Pf growth 96h | HCV inh
COc1ccc(CCN2C(=O)CC(NNC(=O)c3ccccc3Br)C2=O)cc1 (stereo unspecified) | -65* | 15% | 26% | 1%
CCc1nc(C)c(C(=O)N2CCCC(C(=O)Nc3cccc(-c4cccc(C)c4)c3)C2)o1 (stereo unspecified) | 8 | -27% | 30% | 11µM*
CCC1=C(OC(=O)N(CC)CC)N2C(=O)OC(=NCC3CC3)[C@]2(Cc2ccccc2)[C@H]2C1=CC[C@H]1C(=O)NC(=O)[C@H]12 | 12 | 10µM* | 7.4µM* | 4%
CSc1nc2c(c(=O)[nH]c(=O)n2C)n1Cc1ccccc1Cl | -3 | -13% | 5.2µM* | -12%
CCSc1ccc([C@@H]2[C@@H]3C(=O)N(C)C(=O)[C@@H]3[C@]3(C(=O)OC)CCCCN23)cc1 | -15 | 8.3µM* | ? | 5%
Cc1noc(C)c1-c1nc(CS(=O)(=O)c2ccccc2)no1 | -84* | ? | 0% | 24%
CCOc1ccc(C(=O)CCC(=O)NCC(=O)Nc2ccc(F)c(F)c2F)cc1 | 26 | / | / | /
Cc1ccc(C(=O)Nc2nnc(S(=O)(=O)N3CCCc4ccccc43)s2)cc1 | 51 | / | / | /
CCOP(=O)(c1ccccc1)c1nc(-c2ccccc2C)oc1N1CCCCC1 (stereo unspecified) | -2 | 13µM* | -30% | ?
Cc1cccc(Cc2ccc3ncc(-c4cccc(C(N)=O)c4)n3n2)c1 | -72* | / | / | /
CCn1c(SCc2ccc(F)cc2)nnc1-c1nn(-c2ccccc2)ccc1=O | -34 | ? | 5.2µM* | 2%
CS(=O)(=O)Nc1ccc(C2=NN(C(=O)c3ccco3)C(c3cccc(F)c3)C2)cc1 (stereo unspecified) | ? | 13µM* | ? | ?
O=C(O)/C=C/C(=O)Nc1ccc(O)cc1 | -11 | 41% | 10µM* | 12%
Cc1ccsc1C(=O)NCCC(c1ccccc1)c1ccccc1 | 13 | ? | ? | -10%
Cc1[nH]c2ccccc2c1C(=O)CN1CCC2(CC1)OCCO2 | -28 | 0.93µM* | 0% | -29%
Oc1cccc(Nc2nc(-c3ccccc3)nc3ccccc23)c1 | ? | 5% | 39% | 3.5µM*
Cc1ccn2c(Nc3ccc4c(c3)OCO4)c(-c3ccco3)nc2c1 | 50 | / | / | /
Cc1cc(=O)[nH]c2ccc(S(=O)(=O)NC3CCCCC3)cc12 | 35 | 0% | 10µM* | -1%
CCN(CC)CCNC(=O)c1cc2c(=O)n(C)c3cc(Cl)ccc3c2s1 | 12 | / | / | /
O=C(Nc1cc(Cl)cc(Cl)c1)c1cc(S(=O)(=O)N2CCc3ccccc3C2)ccc1F | -25 | / | / | /
CCOC(=O)[C@]12Cc3cc(OC)ccc3[C@H]1N(Cc1ccccc1)C(=O)c1ccccc12 | -13 | / | / | ?
COC(=O)c1c(NC(=O)C2CCCCC2)sc2c1CCN(C(C)C)C2 | -24 | ? | ? | -11%
CCOc1ccc2c(c1)c(=O)c(S(=O)(=O)c1ccc(Cl)cc1)cn2Cc1ccccc1C | -5 | / | / | /
NC(=S)N/N=C/c1cccc(/C=N/NC(N)=S)c1 | 0 | 63% | 0% | -14%
CCn1c2ccccc2c2cc(CN3CCN(C(=O)c4ccco4)CC3)ccc21 | -4 | ? | 8.3µM* | -13%
SMILES | HCMV antiviral | Pf growth 48h | Pf growth 96h | HCV inh
CCN(C(=O)c1cn(C)c(=O)c2ccccc12)c1cccc(C)c1 | -1 | / | / | /
CCC(=O)N1c2ccc(S(=O)(=O)NCc3cccc(OC)c3)cc2CC1C (stereo unspecified) | -13 | / | / | /
COc1ccccc1CNC(=O)CSc1cc(C)[nH]c(=O)n1 | 2 | / | / | /
CCOc1ccccc1NC(=O)N1CCc2c(sc(C)c2CC)C1c1ccccc1 (stereo unspecified) | -12 | / | / | /
CN(C)c1ncc([N+](=O)[O-])cc1C(F)(F)F | -4 | 0.74µM* | 38% | 14%
COc1ccc2c(c1OC)C(=O)N1N=C(c3ccccc3)CC21 (stereo unspecified) | ? | 4.1µM* | ? | ?
CC(C)Cn1c(SCC(=O)N2CCc3ccccc3C2)nc2cc(Cl)ccc2c1=O | -20 | ? | 4.7µM* | -9%
COc1ccc(NC(=O)c2cccc(S(=O)(=O)N3CCOCC3)c2)cc1 | 3 | 8% | -20% | -16%
CC1CN(C(=O)N2CCC(C(=O)NCc3cccs3)CC2)c2cc(Cl)ccc2O1 (stereo unspecified) | -11 | / | / | /
Cc1nc(C)c(C(=O)NCCC(c2ccccc2)c2ccccc2)o1 | ? | -16% | ? | 10µM*
COc1cc(-c2nc(-c3ccccc3)c(-c3ccc(Br)cc3)[nH]2)cc(OC)c1O | 3 | / | / | /
CCN(CC)S(=O)(=O)c1ccc(N2CCOCC2)c(NC(=O)COc2ccc(OC)cc2)c1 | -37 | ? | ? | ?
Cc1nc(NC(=O)CC(C)C)sc1-c1csc(Nc2ccc(Cl)cc2Cl)n1 | ? | ? | 9.3µM* | -28%
Cc1ccc2oc(=O)c3cc(C(=O)NCCCOC(C)C)sc3c2c1 | -1 | / | / | /
COc1ccc2ncc3c(-c4ccccc4)nn(-c4ccc(C)c(C)c4)c3c2c1 | -8 | / | / | /
COc1ccc(S(=O)(=O)N2CCCCC2)cc1NC(=O)CNc1ccccc1N1CCCC1=O | 27 | ? | ? | -22%
COc1ccc(-c2cc3c(=O)n(CC(=O)Nc4ccc(Br)c(C)c4)ccn3n2)cc1OC | 22 | / | / | /
CN1c2ccc(Cl)cc2-c2nc(SCC(=O)NCc3ccccc3)ncc2S1(=O)=O | -1 | / | / | /
Cn1c(N)c(C(=O)COC(=O)c2cc(S(=O)(=O)N3CCCCC3)ccc2Cl)c(=O)n(C)c1=O | -16 | -3% | -7% | -50%
COc1cc2ccccc2cc1C(=O)N1CCc2ccccc21 | -19 | 9.3µM* | ? | 8.9µM*
COc1cc2c(=O)c(S(=O)(=O)c3ccc(F)cc3)cn(Cc3ccccc3C)c2cc1OC | 5 | / | / | /
CN1CCN(C(=O)C[C@@H]2C=C[C@H](NS(=O)(=O)c3cccc(F)c3)[C@@H](CO)O2)CC1 | 13 | / | / | /
CCOC(=O)c1cc(S(=O)(=O)Nc2ccc(Br)c(C)c2)[nH]n1 | 1 | / | / | /
Cc1ccc(SCC(=O)Nc2cccc(S(=O)(=O)N3CCOCC3)c2)cc1C | -1 | 17µM* | ? | ?
CCOCCCn1c(=S)[nH]c2cc(C(=O)N3CCN(C4CCCCC4)CC3)ccc2c1=O | 50 | 1% | 5.2µM* | ?
SMILES | HCMV antiviral | Pf growth 48h | Pf growth 96h | HCV inh
Cc1ccc2onc(CNC(=O)N(C)Cc3ccccc3)c2c1 | 25 | / | / | /
CCN(C(=O)Cc1c(C(=O)O)c(C)cn1C)c1cccc(Cl)c1 | 11 | / | / | /
CC(C)N1CCc2c(sc(NC(=O)C3CCCCC3)c2C(N)=O)C1 | -79* | ? | ? | ?
CCOc1ccc2oc(=O)cc(CN3CCN(c4ccc(OC)cc4)CC3)c2c1 | 40 | / | / | /
COc1cccc(-c2nnc(NC(=O)c3ccc(S(=O)(=O)N4CC(C)OC(C)C4)cc3)o2)c1 (stereo unspecified) | -94* | / | 4% | ?
COc1ccc(C2=NOC(Cn3nc(C(=O)NCc4ccc(OC(F)(F)F)cc4)cc3-c3ccccc3)C2)cc1 (stereo unspecified) | 11 | 10µM* | -20% | 17%
C=CCn1c(C)cc(C2=NNC(=Nc3ccc(C)cc3)SC2)c1C | -9 | ? | ? | 1%
Cc1ccc(NS(=O)(=O)c2ccc3c(c2)N(C)C(=O)CC(=O)N3C)cc1Cl | -9 | / | / | /
Cc1ccc(C)c(NC(=O)/C(C#N)=C/c2cn(CC(=O)NCc3ccco3)c3ccccc23)c1 | -100* | 17% | 15µM* | ?
